Test results published in PubChem BioAssay (NCATS).
Inconclusive results are not listed. Activity calls are given as the source filed them. Calls come from the whole dose curve; as a rule, active = well fitted cell-killing curve with a large enough effect; inconclusive = small, poorly fitted or top-dose-only effect, or effect the other way; inactive = no such curve, though single readings can be large or run the other way.

assay: Viability qHTS for spleen associated tyrosine kinase inhibitor (SYKi) drug resistant MV4-11 cells (AID 1963824); details: SYKi-resistant MV4-11 viability, CellTiter-Glo, 72 h; series mostly up to 45 µM; note: nearly all actives have a fitted effect of over 35% in size
Method in brief: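 SYK-inhibitor-resistant MV4-11 AML cells were seeded at 500 per well onto compound and cultured 72 hours (37 °C, 5% CO2). CellTiter-Glo was then added, and after 10 min at room temperature, luminescence gave viability.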
Potency is the fitted concentration of half-maximal effect.

SMILES | Potency | viability, % of control
CNc1nc(Nc2ccc(C(=O)N3CCOCC3)cc2OC)ncc1Cl | 5.8 µM (active) | 
COc1cccc(-c2ccc([C@@H](Oc3cc(-c4ccc(C[C@H](N)C(=O)O)cc4)nc(N)n3)C(F)(F)F)cc2)c1 | 20.6 µM (active) | 
CN(C1CCc2c(c3ccccc3n2CC(=O)O)C1)S(=O)(=O)c1ccc(F)cc1 (configuration not stated) | inactive | 
COc1ccc(C[C@H](N)C(=O)N[C@H]2[C@@H](O)[C@H](n3cnc4c(N(C)C)ncnc43)O[C@@H]2CO)cc1 | 0.184 µM (active) | 
COC1CC(OC2CCC3(C)C(=CCC4C3CCC3(C)C(C(C)O)CCC43O)C2)OC(C)C1OC1OC(C)C(OC2OC(COC3OC(COC4OC(CO)C(O)C(O)C4O)C(O)C(O)C3O)C(O)C(O)C2O)C(OC)C1O (configuration not stated) |  | 97.1% [at 9.25 µM] (inactive)
Cc1occc(=O)c1O[C@@H]1O[C@H](CO[C@@H]2OC[C@](O)(CO)[C@H]2O)[C@@H](O)[C@H](O)[C@H]1O | inactive | 
C=C(CO[C@@H]1O[C@H](CO[C@@H]2OC[C@](O)(CO)[C@H]2O)[C@@H](O)[C@H](O)[C@H]1O)C1Cc2cc(C(C)=O)ccc2O1 (some centres not stated) | inactive | 
Clc1ccc(Nc2nnc(Cc3ccncc3)c3ccccc23)cc1 | 10.6 µM (active) | 
CC(C)(C)n1nc(Cc2cccc([N+](=O)[O-])c2)c2c(N)ncnc21 | 5.17 µM (active) | 
CCOc1cc(CNC2CCCC2)cc(Cl)c1OCc1ccc(Cl)cc1 | 5.8 µM (active) | 
COc1ccc(C(OC2OC(CO)C(O)C(O)C2O)C(C)O)cc1 (configuration not stated) | inactive | 
O=C1NC(=O)/C(=C\c2ccc(-c3ccc(F)cc3O)o2)S1 | 11.6 µM (active) | 
